Over roughly 16,000 sequences, “rpm ratio (pull-down/input)” has its median near 0.5; the highest 2% begin near 5.5. The full list was thinned out, with the highest values kept by preference.

For the experiment, the target named is T1, MBP-FoxP3dN (Mus musculus, UniProt Q99JB6 188-423).
T1 sequence: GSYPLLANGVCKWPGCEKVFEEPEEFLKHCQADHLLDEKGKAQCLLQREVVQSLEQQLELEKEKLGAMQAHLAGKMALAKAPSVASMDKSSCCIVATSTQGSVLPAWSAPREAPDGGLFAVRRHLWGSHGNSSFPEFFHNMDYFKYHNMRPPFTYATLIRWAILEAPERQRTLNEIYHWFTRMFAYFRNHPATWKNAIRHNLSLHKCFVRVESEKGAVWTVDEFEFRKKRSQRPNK
In words: PD-seq (MBP pull-down with sequencing); 20 mM Tris-HCl pH 7.5, 100 mM NaCl, 1.5 mM MgCl2, 0.4 uM protein, 0.1 uM dsDNA library, 30 min, room temperature, amylose pull-down; high values mean tight binding. The note with it: protein: recombinant; tags: His6-MBP; chain copies: 2; dsDNA, one strand shown. An outline of the steps:
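Binding is reads-per-million enrichment of pull-down over input, with replicates pooled. It comes from 30 min room-temperature incubation in Tris pH 7.5 buffer with NaCl and MgCl2 of 0.4 µM His6-MBP-tagged, N-terminally truncated mouse FoxP3 or FoxP1 fragment from E. coli with 0.1 µM Klenow-filled degenerate double-stranded DNA library, followed by amylose resin capture, three washes and Illumina sequencing of the released DNA.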
Turning to “GATGATTGTTCTCCCAGCTGATGAATTTAGAGGCTCGAGTAAACAAATTTTCCTAATCTTTCTGTTCAAGCGCCATCTAC”, the binding signal was 0.583 RPM ratio (pull-down/input).
With “GATGATTGTTCTCCCAGCTGATGAATTCTATTAATCGAGTAAACAAATTTTCCTAATCTTTCTGTTCAAGCGCCATCTAC” the figure was 0.561 RPM ratio (pull-down/input); with “GATGATTGTTCTCCCAGCTGATGAATTCCCGCCTTCGAGTAAACAAATTTTCCTAATCTTTCTGTTCAAGCGCCATCTAC”, 2.93 RPM ratio (pull-down/input); with “GATGATTGTTCTCCCAGCTGATGAATTTGTTGTGTCGAGTAAACAAATTTTCCTAATCTTTCTGTTCAAGCGCCATCTAC”, 8.35 RPM ratio (pull-down/input).
With “GATGATTGTTCTCCCAGCTGATGAATTGTAGCATTCGAGTAAACAAATTTTCCTAATCTTTCTGTTCAAGCGCCATCTAC” the figure was 5.76 RPM ratio (pull-down/input); with “GATGATTGTTCTCCCAGCTGATGAATTACGCCACTCGAGTAAACAAATTTTCCTAATCTTTCTGTTCAAGCGCCATCTAC”, 6.17 RPM ratio (pull-down/input).
With “GATGATTGTTCTCCCAGCTGATGAATTCGATGCATCGAGTAAACAAATTTTCCTAATCTTTCTGTTCAAGCGCCATCTAC” the figure was 1.84 RPM ratio (pull-down/input); with “GATGATTGTTCTCCCAGCTGATGAATTCTTGCTGTCGAGTAAACAAATTTTCCTAATCTTTCTGTTCAAGCGCCATCTAC”, 0.508 RPM ratio (pull-down/input).
Consider “GATGATTGTTCTCCCAGCTGATGAATTCTTGGGATCGAGTAAACAAATTTTCCTAATCTTTCTGTTCAAGCGCCATCTAC”, for which the binding signal was 0.227 RPM ratio (pull-down/input).
With “GATGATTGTTCTCCCAGCTGATGAATTACGAGGTTCGAGTAAACAAATTTTCCTAATCTTTCTGTTCAAGCGCCATCTAC” the figure was 0.392 RPM ratio (pull-down/input); with “GATGATTGTTCTCCCAGCTGATGAATTTTGTCTCTCGAGTAAACAAATTTTCCTAATCTTTCTGTTCAAGCGCCATCTAC”, 2.39 RPM ratio (pull-down/input).
For the sequence “GATGATTGTTCTCCCAGCTGATGAATTTTTGCTGTCGAGTAAACAAATTTTCCTAATCTTTCTGTTCAAGCGCCATCTAC”, the binding signal was 0.548 RPM ratio (pull-down/input).
In the case of “GATGATTGTTCTCCCAGCTGATGAATTTCTTCACTCGAGTAAACAAATTTTCCTAATCTTTCTGTTCAAGCGCCATCTAC”, the binding signal was 0.269 RPM ratio (pull-down/input).
With “GATGATTGTTCTCCCAGCTGATGAATTGCATTTTTCGAGTAAACAAATTTTCCTAATCTTTCTGTTCAAGCGCCATCTAC” the figure was 3.02 RPM ratio (pull-down/input); with “GATGATTGTTCTCCCAGCTGATGAATTTAGCCCATCGAGTAAACAAATTTTCCTAATCTTTCTGTTCAAGCGCCATCTAC”, 1.28 RPM ratio (pull-down/input); with “GATGATTGTTCTCCCAGCTGATGAATTTGCCGATTCGAGTAAACAAATTTTCCTAATCTTTCTGTTCAAGCGCCATCTAC”, 0.474 RPM ratio (pull-down/input).
With “GATGATTGTTCTCCCAGCTGATGAATTCTGCTGTTCGAGTAAACAAATTTTCCTAATCTTTCTGTTCAAGCGCCATCTAC” the figure was 3.41 RPM ratio (pull-down/input).
With “GATGATTGTTCTCCCAGCTGATGAATTTTCTGTATCGAGTAAACAAATTTTCCTAATCTTTCTGTTCAAGCGCCATCTAC” the figure was 0.456 RPM ratio (pull-down/input); with “GATGATTGTTCTCCCAGCTGATGAATTACACTATTCGAGTAAACAAATTTTCCTAATCTTTCTGTTCAAGCGCCATCTAC”, 0.606 RPM ratio (pull-down/input).
Regarding “GATGATTGTTCTCCCAGCTGATGAATTGTTTGATTCGAGTAAACAAATTTTCCTAATCTTTCTGTTCAAGCGCCATCTAC”, the binding signal is 2.06 RPM ratio (pull-down/input).
In the case of “GATGATTGTTCTCCCAGCTGATGAATTATGATTGTCGAGTAAACAAATTTTCCTAATCTTTCTGTTCAAGCGCCATCTAC”, the binding signal was 4.27 RPM ratio (pull-down/input).
With “GATGATTGTTCTCCCAGCTGATGAATTTGTATTTTCGAGTAAACAAATTTTCCTAATCTTTCTGTTCAAGCGCCATCTAC” the figure was 4.85 RPM ratio (pull-down/input); with “GATGATTGTTCTCCCAGCTGATGAATTTAAACATTCGAGTAAACAAATTTTCCTAATCTTTCTGTTCAAGCGCCATCTAC”, 0.704 RPM ratio (pull-down/input); with “GATGATTGTTCTCCCAGCTGATGAATTGTGCATCTCGAGTAAACAAATTTTCCTAATCTTTCTGTTCAAGCGCCATCTAC”, 8.03 RPM ratio (pull-down/input).
On to “GATGATTGTTCTCCCAGCTGATGAATTATGATTTTCGAGTAAACAAATTTTCCTAATCTTTCTGTTCAAGCGCCATCTAC”, for which the binding signal was 1.8 RPM ratio (pull-down/input).
With “GATGATTGTTCTCCCAGCTGATGAATTGGTTTGCTCGAGTAAACAAATTTTCCTAATCTTTCTGTTCAAGCGCCATCTAC” the figure was 4.24 RPM ratio (pull-down/input).
With “GATGATTGTTCTCCCAGCTGATGAATTCTTTACTTCGAGTAAACAAATTTTCCTAATCTTTCTGTTCAAGCGCCATCTAC” the figure was 0.373 RPM ratio (pull-down/input); with “GATGATTGTTCTCCCAGCTGATGAATTCCTGCATTCGAGTAAACAAATTTTCCTAATCTTTCTGTTCAAGCGCCATCTAC”, 5.61 RPM ratio (pull-down/input).
As to “GATGATTGTTCTCCCAGCTGATGAATTCGCCATGTCGAGTAAACAAATTTTCCTAATCTTTCTGTTCAAGCGCCATCTAC”, the binding signal is 0.854 RPM ratio (pull-down/input).
With “GATGATTGTTCTCCCAGCTGATGAATTTGGCGGCTCGAGTAAACAAATTTTCCTAATCTTTCTGTTCAAGCGCCATCTAC” the figure was 0.668 RPM ratio (pull-down/input); with “GATGATTGTTCTCCCAGCTGATGAATTCTCTCCATCGAGTAAACAAATTTTCCTAATCTTTCTGTTCAAGCGCCATCTAC”, 0.223 RPM ratio (pull-down/input); with “GATGATTGTTCTCCCAGCTGATGAATTTTGCCTTTCGAGTAAACAAATTTTCCTAATCTTTCTGTTCAAGCGCCATCTAC”, 5.56 RPM ratio (pull-down/input).
With “GATGATTGTTCTCCCAGCTGATGAATTGTATACATCGAGTAAACAAATTTTCCTAATCTTTCTGTTCAAGCGCCATCTAC” the figure was 5.87 RPM ratio (pull-down/input); with “GATGATTGTTCTCCCAGCTGATGAATTATTCATTTCGAGTAAACAAATTTTCCTAATCTTTCTGTTCAAGCGCCATCTAC”, 0.406 RPM ratio (pull-down/input).

Values taken from article PMC12820563, “FoxP3 forms a head-to-head dimer in vivo and stabilizes its multimerization on adjacent microsatellites”.
